In PubChem BioAssay:
Active and inactive are the calls of the source. Unless noted, no rule for the calls is given here.

Key:
[1] = tested on: XIP peptide (Xip251-270) binding; test: small-molecule binders of XIP peptide, primary screen, biochemical, small-molecule microarray, fluorescence 635/667 nm, 0.1 µg/mL protein (AID 1182); conditions: fluorescent protein binding, 635 nm, higher = more signal, called active from +8 up or from −8 down
XIP peptide (Xip251-270) = test: small-molecule binders of XIP peptide, primary screen, biochemical, small-molecule microarray, fluorescence 635/667 nm, 0.5 µg/mL protein (AID 1183); conditions: small-molecule microarray binding, fluorescence 635 nm; higher = more signal
[2] = Plasmodium falciparum growth inhibition, primary screen, strain 3D7, DAPI fluorescence, 100 nL (AID 1184);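 also: parasites grown inside human red blood cells in medium with human serum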; conditions: P. falciparum 3D7 growth, 3 d, higher = more signal
[3] = target: Homeobox protein Hox-A13 (Mus musculus) (UniProt Q62424); test: inhibitors of HoxA13-DNA binding, primary screen, biochemical, fluorescence polarization, labeled oligonucleotide (AID 1185); conditions: 15 min, higher = more signal, called active from +8 up or from −8 down
Homeobox protein Hox-A13 (Mus musculus), sequence (Q62424 whole entry, looked up): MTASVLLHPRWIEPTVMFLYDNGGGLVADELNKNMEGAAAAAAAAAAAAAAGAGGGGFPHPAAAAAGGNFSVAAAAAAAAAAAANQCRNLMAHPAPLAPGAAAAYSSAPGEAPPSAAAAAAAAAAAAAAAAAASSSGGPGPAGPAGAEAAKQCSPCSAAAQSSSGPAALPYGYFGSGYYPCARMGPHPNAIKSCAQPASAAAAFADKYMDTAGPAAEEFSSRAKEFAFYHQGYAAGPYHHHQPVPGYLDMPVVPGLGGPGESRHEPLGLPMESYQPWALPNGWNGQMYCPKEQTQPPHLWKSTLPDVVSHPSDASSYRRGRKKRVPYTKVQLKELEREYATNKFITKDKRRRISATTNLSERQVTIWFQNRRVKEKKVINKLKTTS

[4] = inhibitors of hydroxyurea-induced Chk1 phosphorylation, primary screen, imaging, HeLa, phospho-Chk1 antibody, percent positive cells (AID 1186); conditions: hydroxyurea-induced phospho-Chk1 immunofluorescence imaging, higher = more signal
[5] = inhibitors of hydroxyurea-induced Chk1 phosphorylation, primary screen, imaging, HeLa, phospho-Chk1 nuclear intensity (AID 1187); conditions: hydroxyurea-induced phospho-Chk1 immunofluorescence imaging, higher = more signal

| Structure (SMILES) | composite z-score [1] | composite z-score (XIP peptide (Xip251-270)) | z-score [2] | z-score [3] | z-score [4] | z-score [5] |
| --- | --- | --- | --- | --- | --- | --- |
| CCOC(=O)C1=C[C@@H](c2ccccc2)N(S(=O)(=O)c2ccc(C)cc2)[C@H]1c1ccccc1 | 0.598 (inactive) | 0.303 | -0.346 | 0.0724 (inactive) | 0.667 (inactive) | 0.529 (inactive) |
| COC(=O)[C@@]1(Cc2ccc(OC)cc2)[C@H]2c3cc(C(=O)N4CCCC4)n(Cc4ccc(S(C)(=O)=O)cc4)c3C[C@H]2CN1C(=O)c1ccccc1 | 0.807 (inactive) | 0.511 | -1.42 | -3.91 (inactive) | 0.364 (inactive) | 0.202 (inactive) |
| CCCC=C(CCC)[C@@H](NS(=O)(=O)c1cccc2cccnc12)c1ccc(-c2ccccc2)cc1 | -0.356 (inactive) | 0.604 | -0.831 | -0.807 (inactive) | 0.483 (inactive) | 0.309 (inactive) |
| COC(=O)[C@@]1(Cc2ccccc2CN=[N+]=[N-])N=C(c2ccc(OCCCO)cc2)O[C@H]1c1ccccc1CN=[N+]=[N-] | 0.192 (inactive) | 0.723 | -2.2 | 0.87 (inactive) | -0.598 (inactive) | -0.223 (inactive) |
| COCCOC(=O)N1C(=O)[C@@]2(c3ccccc31)[C@H](c1ccc(OCCO)cc1)N1[C@H](c3ccccc3)[C@H](c3ccccc3)OC(=O)[C@H]1[C@@H]2C(=O)N1CCCCCCC1 | 8.16 (active) | 1.04 | -2.08 | -15.8 (active) | -0.17 (inactive) | 0.128 (inactive) |
| O=C(CS)NCCCCCNC(=O)[C@@H]1C[C@@H]2C(=O)N[C@@H](Cc3ccccc3)C(=O)N2[C@@H]1c1cccc(OCCO)c1 | 0.74 (inactive) | 0.77 | -0.0054 | -2.89 (inactive) | 0.341 (inactive) | 0.581 (inactive) |
| Cc1cccc([C@H]2C[C@H]3C(I)=C[C@@H]2C(=O)[C@]32CO2)c1 | 0.162 (inactive) | -0.452 | 1.22 | -1.53 (inactive) | -0.33 (inactive) | -0.466 (inactive) |
| O=C1C[C@@](C(=O)NCC(F)(F)F)(c2ccc([N+](=O)[O-])cc2)[C@@H](c2ccc(CO)cc2)N1CC12CC3CC(CC(C3)C1)C2 | 1.13 (inactive) | 0.709 | -1.43 | -4.42 (inactive) | -0.123 (inactive) | -0.661 (inactive) |
| Cc1ccccc1C(O)C1C=CC2C(=O)N(c3ccccc3)C(=O)C2N1Nc1ccc([N+](=O)[O-])cc1 (stereo unspecified) | 1.61 (inactive) | 0.618 | -0.42 | -3.91 (inactive) | -0.0666 (inactive) | -0.614 (inactive) |
| COC(=O)[C@@]1(Cc2ccc(F)cc2)[C@H]2c3cc(C(=O)N(C)C)n(Cc4c(CO)[nH]cc(C)c4=O)c3C[C@H]2CN1C(=O)c1ccccc1 | 0.493 (inactive) | -0.0903 | -1.81 | -5.02 (inactive) | 0.815 (inactive) | 0.493 (inactive) |
| C=C(COC)/C(=C/C[C@@H](OC(=O)c1ccncc1)c1ccccc1OCCO)c1cc(C(=O)OC)ccc1OC | -0.115 (inactive) | -0.728 | -2.97 | -4.02 (inactive) | 0.386 (inactive) | 0.77 (inactive) |
| CCOC(=O)C=Cc1ccccc1O | 1.39 (inactive) | 0.322 | -1.39 | -0.772 (inactive) | -0.312 (inactive) | -0.678 (inactive) |
| [N-]=[N+]=Nc1ccccc1C[C@]1(C(=O)O)N=C(c2ccc(OCCCO)cc2)O[C@H]1c1ccccc1N=[N+]=[N-] | 0.466 (inactive) | 0.532 | -1.5 | -4.13 (inactive) | -0.281 (inactive) | 0.0939 (inactive) |
| CCCCC(=O)N(CCN1CCOCC1)[C@@H]1CC(C(=O)NCCO)=C[C@H](Oc2c(I)cc(CO)cc2OC)[C@H]1O | 0.763 (inactive) | 0.918 | -0.0342 | -4.26 (inactive) | -0.686 (inactive) | -0.31 (inactive) |
| Cc1nc2cc(Br)ccc2c(=O)n1Cc1cccc(O)c1 | 0.651 (inactive) | 0.529 | -0.563 | 0.464 (inactive) | 0.18 (inactive) | 0.257 (inactive) |
| C=CCC(OC(C)=O)[C@@H]1[C@@H](N(Cc2cccc3ccccc23)C(=O)c2ccc(-c3ccccc3)cc2)c2cc(OCCCO)ccc2N1C(=O)c1ccc(-c2ccccc2)cc1 (stereo partly specified) | -0.303 (inactive) | -0.811 | 0.579 | -1.17 (inactive) | 0.492 (inactive) | 0.0424 (inactive) |
| CC(C)C[C@@H]1NC(=O)[C@H]2C[C@@H](C(=O)NCCCCCN)[C@@H](c3cccc(OCCO)c3)N2C1=O | 1.35 (inactive) | 0.853 | 0.304 | -3.68 (inactive) | -0.242 (inactive) | 0.0992 (inactive) |
| COc1ccc([Si](C)(C)[C@H]2[C@H](CC(=O)N3CCC[C@H]3CO)O[C@@]3(C(=O)N(Cc4ccc(N5CCC5=O)cc4)c4ccccc43)[C@@H]2C)cc1 | 1.18 (inactive) | 0.709 | -0.986 | -3.74 (inactive) | 0.312 (inactive) | -0.36 (inactive) |
| C=CCC(OC(C)=O)[C@@H]1[C@@H](N(Cc2ccc(-c3cccc(C(F)(F)F)c3)o2)C(=O)c2ccc(C)cc2)c2cc(OCCCO)ccc2N1C(=O)Cc1ccc(OC)cc1 (stereo partly specified) | -0.635 (inactive) | -0.0047 | -0.549 | -0.791 (inactive) | -0.159 (inactive) | 0.0947 (inactive) |
| COc1ccc(C#Cc2ccc3c(c2)[C@]2(C(=O)N3)[C@H](C(=O)N3CCCCCCC3)[C@H]3C(=O)O[C@H](c4ccccc4)[C@H](c4ccccc4)N3[C@@H]2c2ccc(O)cc2)cc1 | 2.34 (inactive) | 0.755 | -1.56 | 0.625 (inactive) | -0.25 (inactive) | -0.372 (inactive) |
| COc1ccc(C(=O)Nc2cccc(CN3C(=O)[C@@]4(O[C@@H](CC(=O)N(CCO)Cc5ccccc5)[C@H]([Si](C)(C)c5ccc(OC)cc5)[C@H]4C)c4ccccc43)c2)cc1 | 1.31 (inactive) | 0.442 | -2.54 | -0.674 (inactive) | -1.43 (inactive) | -0.643 (inactive) |
